The record followed here is the supplement of paper PMC8728848.

Common to all, as to test: glycan array binding signal (z-score within array); higher = stronger binding
Conditions in all cases: glycan notation: IUPAC condensed, linker removed

The target in experiment [1] is Fuc(a1-2)[GalNAc(a1-3)]Gal(b1-4)Glc. The essentials:
(§1)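 The Consortium for Functional Glycomics database supplied 3228 glycan arrays, of which those lacking an available protein sequence were dropped. The binding signal, a within-array Z-score, was averaged across arrays of the same protein sequence and across linkers. Negative scores can be read as non-binding.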

Experiment [2] concerns the target Gal(b1-3)GalNAc(b1-4)Gal(b1-4)Glc. The method in brief: as §1
Experiment [3] deals with Gal(b1-4)GlcNAc(b1-3)Gal(b1-4)[Fuc(a1-3)]GlcNAc(b1-3)Gal(b1-4)[Fuc(a1-3)]GlcNAc. The essentials: as §1
The target of experiment [4] is Gal(b1-4)GlcNAc(b1-3)GalNAc. The essentials: as §1
Another experiment concerns the target Gal3S6S(b1-4)GlcNAc6S. The method in brief: as §1
For another experiment, the target named is Glc(a1-4)Glc. The essentials: as §1
The target in another experiment is GlcNAc(b1-3)GalNAc. The essentials: as §1
Experiment [5] deals with GlcNAc(b1-3)[GlcNAc(b1-6)]GalNAc. The essentials:
as §1

Experiment [6] has as its target GlcNAc(b1-4)[GlcNAc(b1-6)]GalNAc. The method in brief:
as §1

Experiment [7] deals with Neu5Ac(a2-3)Gal(b1-3)[Fuc(a1-4)]GlcNAc. The essentials: as §1
The target of experiment [8] is Neu5Ac(a2-3)Gal(b1-4)GlcNAc. The method in brief:
as §1

Experiment [9] deals with Neu5Ac(a2-3)Gal(b1-4)GlcNAc(b1-3)Gal(b1-4)GlcNAc(b1-3)Gal(b1-4)GlcNAc. The essentials: as §1
In experiment [10] the target is Neu5Ac(a2-3)Gal(b1-4)[Fuc(a1-3)]GlcNAc6S. The essentials: as §1
The target of experiment [11] is Neu5Ac9Ac(a2-6)Gal(b1-4)GlcNAc. The essentials: as §1
For experiment [12], the target named is Neu5Gc(a2-6)Gal(b1-4)GlcNAc. The method in brief:
as §1

The target in experiment [13] is Fuc(a1-2)[GalNAc(a1-3)]Gal(b1-4)[Fuc(a1-3)]GlcNAc. The method in brief:
as §1

The target in the next experiment is Gal(a1-4)Gal(b1-4)Glc. The method in brief: as §1
A further experiment concerns the target Gal(b1-3)Gal. The essentials: as §1
Another experiment deals with Gal(b1-4)GlcNAc. The essentials: as §1
Experiment [14] concerns the target Gal(b1-4)GlcNAc(b1-2)Man(a1-3)[Gal(b1-4)GlcNAc(b1-2)Man(a1-6)]Man(b1-4)GlcNAc(b1-4)GlcNAc. The method in brief: as §1
A further experiment has as its target GalNAc(a1-3)Gal. The essentials:
as §1

The target in another experiment is GalNAc(b1-4)GlcNAc. The essentials:
as §1

The target in experiment [15] is GlcNAc(b1-2)Man(a1-3)[GlcNAc(b1-2)Man(a1-6)]Man(b1-4)GlcNAc(b1-4)GlcNAc. The method in brief:
as §1

The target of the next experiment is GlcNAc(b1-3)Gal. The essentials:
as §1

The target in experiment [16] is GlcNAc(b1-6)Gal(b1-4)GlcNAc. The method in brief:
as §1

The target of experiment [17] is Man(a1-2)Man(a1-2)Man(a1-6)[Man(a1-3)]Man. The essentials: as §1
Experiment [18] deals with Man(a1-2)Man(a1-3)[Man(a1-2)Man(a1-6)]Man. The essentials: as §1
For experiment [19], the target named is Man(a1-3)[Man(a1-6)]Man(a1-6)[Man(a1-3)]Man(b1-4)GlcNAc(b1-4)GlcNAc. The essentials:
as §1

In experiment [20] the target is Neu5Ac(a2-3)Gal(b1-3)[Neu5Ac(a2-3)Gal(b1-4)]GlcNAc. The method in brief:
as §1

The target in the next experiment is Neu5Ac(a2-3)Gal(b1-4)Glc. The method in brief: as §1
The target of another experiment is Neu5Ac(a2-6)Gal(b1-4)Glc. The method in brief:
as §1

The target of experiment [21] is Neu5Ac(a2-8)Neu5Ac(a2-8)Neu5Ac(a2-8)Neu5Ac(a2-3)[GalNAc(b1-4)]Gal(b1-4)Glc. The essentials:
as §1

The sample as a whole holds a higher share of the strongest signals than the screen did.

B1: CLL-1 (Homo sapiens) (protein)
chain: MWIDFFTYSSMSEEVTYADLQFQNSSEMEKIPEIGKFGEKAPPAPSHVWRPAALFLTLLCLLLLIGLGVLASMFHVTLKIEMKKMNKLQNISEELQRNISLQLMSNMNISNKIRNLSTTLQTIATKLCRELYSKEQEHKCKPCPRRWIWHKDSCYFLSDDVQTWQESKMACAAQNASLLKINNKNALEFIKSQSRSYDYWLGLSPEEDSTRGMRVDNIINSSAWVIRNAPDLNNMYCGYINRLYVQYYHCTYKKRMICEKMANPVQLGSTYFREA
For B1, the “glycan array binding signal (z-score)” value is -0.065 in [1]; -0.279 in [2]; -0.107 in experiment [3]; -0.238 in experiment [4]; 3.91 with Gal3S6S(b1-4)GlcNAc6S; 1 with Glc(a1-4)Glc. In addition, the “glycan array binding signal (z-score)” value was -0.228 in the experiment with GlcNAc(b1-3)GalNAc; -0.19 in experiment [5]; -0.247 in experiment [6]; 1.22 in [7]; -0.14 in [8]; 2.45 in experiment [9]. Moreover, the “glycan array binding signal (z-score)” value in [10] is -0.15; in experiment [11], -0.216; in [12], -0.231.

B2: PMA (Polygonatum multiflorum) (protein)
chain: LLTTTLFVFISSTRSLASTNVLYSDVGNAILNAKESLIYGDYRLDMQSDCNLVLYNKAAPYWASGTRWSWGGNCHLNLQSNGELVMYAYLGRTRIAIWRSGIISATGSYALVLKYDGALHVHGPSLWSTNATGPTTPTTASWSIDSTLWSGDVATIGPTIANGDYKLELLDTCNLTLSNTKTGQVLWYTNTTDWVHDCYVNIEGNGELKIKYLGGATLWSNKVGAGYTNNYVLGLRPDGKLDTYNAPIWSPTIGPGVHVAPAVYNASSNAVAAEGNGEKIAMVTGRAKNST
On to B2, for which the “glycan array binding signal (z-score)” value in [1] is -0.249; in experiment [13] it was -0.236; in the experiment with Gal(a1-4)Gal(b1-4)Glc, -0.244; with Gal(b1-3)Gal, -0.195; with Gal(b1-4)GlcNAc, -0.068; in experiment [14], 7.37. In addition, the “glycan array binding signal (z-score)” value is -0.253 with GalNAc(a1-3)Gal; -0.246 with GalNAc(b1-4)GlcNAc; 5.03 in experiment [15]; -0.263 with GlcNAc(b1-3)Gal; -0.255 in experiment [16]; 5.65 in experiment [17]. Besides, the “glycan array binding signal (z-score)” value in experiment [18] was 4.98; in experiment [19], 2.16; in experiment [20], -0.191; in the experiment with Neu5Ac(a2-3)Gal(b1-4)Glc it was -0.233; with Neu5Ac(a2-6)Gal(b1-4)Glc, -0.255; in experiment [21] it was -0.245.
